Measurements published in ChEMBL document CHEMBL3988442, “University of Dundee, Small-Polar-MMV Screening Library” (2021).
The campaign covered roughly 48,000 compounds. About 13,000 (27%) showed an effect of 50% or more. The list shows a part of the results.

System: Wolbachia pipientis
Test: Anti-Wolbachia Cell-Based Screen
Assay type: functional
Set-up: scale not given: in the data most compounds retested in dose-response had high values
Conditions: 5 µM

Compound | Percent Effect [%]
O=C(CCSc1ccccc1)NCC1CCN(Cc2ccsc2)CC1 | 78.72
CC(C)(C)c1cnc(CN2CCCS2(=O)=O)o1 | -7.665
O=S(=O)(Cc1ccccc1)c1nnc(N2CCCC2)s1 | -13.72
Cc1nc(CNc2ccc(C(=O)NCc3ccco3)cc2C)no1 | -9.034
CN1CCC(Cc2noc(CCc3nc4ccccc4nc3O)n2)CC1 | -2.649
Cn1nc(C(=O)N2CCC(Oc3ccc(C#N)cn3)CC2)ccc1=O | 4.281
O=C(NCc1ccc(Cl)cc1)[C@@H]1Cc2[nH]cnc2CN1CC1CC1 | 10.78
Cc1nnc(N2CCOC(C)(C(=O)NC3CCCC3)C2)c2ccccc12 (stereo unspecified) | 100.6
O=C1N(c2ccsc2)CCC12CCCN(c1ccccn1)C2 (stereo unspecified) | 116.3
COC[C@@H]1CCC[C@@]12CN(C(=O)N(C)C)CCO2 | 101.2
CC(C)NC(=O)O[C@H]1COCCN(c2nc3ccccc3s2)C1 | 11.5
CC(C)Cc1ccc(C(=O)Cn2cnnc2[S+](C)[O-])cc1 (stereo unspecified) | 22.36
Cc1cccc(NC(=O)N2Cc3c(CN(C)C)nn(C)c3C2)c1 | -10.1
O=C(Cc1ccc(F)cc1)NCC1CCN(Cc2ccsc2)CC1 | 152.7
Fc1ccc2[nH]c([C@H]3CCN(C4CCOCC4)C3)nc2c1 | -0.03029
COc1ccccc1Oc1ncccc1CNC(=O)[C@H](C)O | -22.76
COc1cccc2c(=O)n(Cc3cc(C4CC4)[nH]n3)cnc12 | 104.8
CCc1nccc(CN2CCCC(c3nn(C)c(=O)n3CC)C2)n1 (stereo unspecified) | 16.29
O=C(NC1CCC(O)CC1)c1cnc2c(cnn2C2CCCC2)c1 (stereo unspecified) | -3.379
CC(C)(C)CN1CCC(c2nnc(Cn3ccnc3)n2C2CC2)CC1 | -15.12
Cc1cc2ncc(CN(C)C)c(C3CCN(C)CC3)n2n1 | 76.44
CN1CCN(CC2(O)CCN(C(=O)CCc3ccccc3F)C2)CC1 (stereo unspecified) | 132.9
CCCOCC(=O)N1CCCC(c2nnc(CN3CCCCC3)n2C)C1 (stereo unspecified) | -4.962
CC(=O)NC[C@]1(O)CCN(C(=O)c2ccc3c(c2)OCO3)C[C@H]1O | 124.1
COCCC(=O)N1CCCC2(CCC(=O)N(CCc3c[nH]cn3)C2)C1 (stereo unspecified) | 0.09306
CN(CCN1CCCC1)c1nccc(N2CCN[C@H]3CS(=O)(=O)C[C@H]32)n1 | -5.82

Compound | Percent Effect [%]
Cc1ccsc1CN(C)c1cc(N2CCOCC2)ncn1 | -30.66
CC1CCN(CC(O)CNc2ccc(Cl)cn2)CC1 (stereo unspecified) | 15.58
CCN(C)S(=O)(=O)N1CCCC(CO)(CC=C(C)C)C1 (stereo unspecified) | -20.38
O=C(N[C@@H]1CN(C2CCCC2)C[C@@H]2CCCO[C@@H]21)c1cnccn1.O=C(O)C(F)(F)F | -9.219
Cc1cc(-c2n[nH]c3c2CN(S(=O)(=O)c2ccsc2)CC3)c(C)o1 | 6.081
CC(C)NC(=O)C1Cc2nc(-c3ccsc3)sc2N1CC1CC1 (stereo unspecified) | 78.87
O=S(=O)(c1ccccc1)N1CCN(Cc2ccc(F)cc2Br)CC1 | 23.46
O=C(O)C(F)(F)F.O=C(c1cnccn1)N1CCN2C[C@H](OCc3ccccc3F)C[C@H]2C1 | 4.203
OC1(CNc2cc(C(F)(F)F)nc3ccccc23)CCOCC1 | 28.2
CNC(=O)c1ccc(-n2c(COCC(=O)O)nc3c(C)cccc32)o1 | -7.772
Cc1ccc(CN2CCN(c3ncccc3Cl)CC2CCO)cc1 (stereo unspecified) | -15.14
Cc1cnn(CCNCc2csc(-c3ccc(F)cc3)n2)c1 | 0.7899
Cc1ccc(CSc2nc(N)cc(NCC(=O)N3CCNCC3)n2)cc1 | 0.4693
CN(Cc1cccc2ncccc12)C(=O)CCC(F)(F)F | -3.963
CCCc1cc(C(=O)N(C)Cc2cnc3ccccc3n2)n(C)n1 | -19.21
Cc1nc2ccccc2nc1CN1CCOC(Cn2cccn2)C1 (stereo unspecified) | 77.13
CCCN1CCC(C(=O)NCCN(CC)c2ccccc2C)CC1 | 6.668
CCN(Cc1noc(CC(C)C)n1)C[C@]1(O)CCCN2CCCC[C@@H]21 | 2.054
O=C(c1ccncc1F)N1CCN(CC2CC2)c2ncccc2C1 | 10.49
O=C(NCc1ccccc1CN1CCC(O)CC1)Nc1ccccc1 | 6.714
CSc1cccc(CNC(=O)C2CC(=O)N(C3CC3)C2)c1 (stereo unspecified) | -14.89
CCCC1c2cccn2CCN1C(=O)Cn1cnc2sc(C)cc2c1=O (stereo unspecified) | 146.6
COCCNC(=O)CN(C)C(C)c1nc(C)no1 (stereo unspecified) | 119.8
Cc1nc(-c2cc(C(=O)NCC(C)(C)CO)c3ccccn23)cs1 | -18.5
O=C(c1cc2c(s1)CCCCC2)N1CCC(c2ncc[nH]2)CC1 | 88.07
NC(=O)CN1CCC2(CC1)CC(=O)c1ccc3ccccc3c1O2 | 103.8

Compound | Percent Effect [%]
Cc1ccc(C)c(CS(=O)(=O)Cc2ccn(C)c(=O)c2)c1 | 17.59
CCNC(=O)c1ccc2ccc(N(CC)CC)n2c1 | 1.029
CC(=O)Nc1ccc(Cl)c(C(=O)N(C)Cc2nc(C)c[nH]2)c1 | -7.642
Cc1cccc(C(C(=O)NCCCc2nnc3ccccn23)N(C)C)c1 (stereo unspecified) | -0.5328
CNC(=O)c1cccc(C2CNCCN2C(=O)C2CCNCC2)c1 (stereo unspecified) | 105.9
CC[C@H](C)Nc1ncc(-c2cccc(NC(=O)CNC)c2)cn1 | 114.1
NS(=O)(=O)N1CCc2ccc(NC(=O)CCc3ccncc3)cc21 | -8.791
CCN(CCn1cccn1)Cc1nc(-c2cc(F)ccc2F)oc1C | -20.47
COCCn1ccnc1CN1CCc2[nH]cnc2C1c1cccc(O)c1 (stereo unspecified) | 85.01
CCN1C(=O)C(c2ccccc2)CC12CCN(S(C)(=O)=O)CC2 (stereo unspecified) | -8.52
CC1CCN(C(=O)CSCc2nc(C3CC3)no2)CC1 | 2
CC(C)(C)C(=O)CN1Cc2ccccc2NCCC1=O | 87.13
COc1ccc(C(=O)Nc2cnn(CC(=O)NC3CCCC3)c2)c(O)c1 | -2.411
COc1ccc(CN(C)[C@@H]2CN(C(=O)c3ccccc3)C[C@H]2O)cc1 | 114.6
COc1ccc(-c2noc([C@@H](C)NC(=O)CC(C)C)c2C(=O)O)cc1 | 0.3938
COc1ccc(-n2ncc(C(C)NCc3cnc(SC)nc3)c2C)cc1 (stereo unspecified) | 30.41
CS(=O)(=O)CCCOc1cccc(-n2ccnc2)c1 | 0.659
CN(C)C(=O)CO[C@H]1CN(Cc2ccsc2)[C@@H]2COC[C@H]12.O=C(O)C(F)(F)F | 92.71
COc1cc(C(=O)N2CC[C@@H](NC(=O)c3ccccn3)[C@H](O)C2)ccn1 | -8.714
OC(CN1CCCCCCC1)c1ccc(F)cc1 (stereo unspecified) | -2.886
COc1c(C2CCCN2C(=O)c2cnn(C)c2C2CC2)c(C)nn1C (stereo unspecified) | -4.592
CCOc1ccc(Cl)c(C(=O)N(C)C)n1 | -5.446
CCOc1cncc(N(C)CC(=O)NC)n1 | 3.632
COc1ccnc(CNc2nc(C)nc3ccsc23)c1 | -33.44
N#CCCN(CC1CCCO1)C(=O)c1ccc2nonc2c1 (stereo unspecified) | 113
CC(C)(O)CSCCNC(=O)c1cc(F)ccc1F | 5.192

Compound | Percent Effect [%]
Cc1ccc(C)c(NC(=O)N(C)Cc2cnn(C)c2)c1 | 5.925
Cc1cnn(CCC(=O)N2CCCC(c3cc(C(N)=O)[nH]n3)C2)c1 (stereo unspecified) | 5.057
COc1ccccc1CCNS(=O)(=O)N1CCOCC1 | 112
O=C(NC(CO)CO)c1coc(COc2cccc(F)c2)n1 | 9.537
Cc1ccoc1C(=O)N1C[C@@H]2[C@@H](C1)OCC(=O)N2Cc1cccnc1.O=C(O)C(F)(F)F | 8.295
COc1cccc(C(O)CN2CCN(C(=O)c3ccsc3)CC2)c1 (stereo unspecified) | 4.323
Cn1cc(C(O)CNC(=O)c2ccc(F)cc2Cl)cn1 (stereo unspecified) | 121.3
CC(NCCn1cccn1)c1ccccc1Cl (stereo unspecified) | 12.43
O=C1OCCC1N1CCN(c2ccc(O)cc2)CC1 (stereo unspecified) | 4.942
CCc1nc(CN2CCN(C(=O)C3CCCCC3)CC2)cs1 | 4.149
CN(C)CCn1ccc2ccc(NC(=O)c3ccncc3F)cc21 | -14.36
CC(C1CC1)n1nccc1NC(=O)CN(C)C(=O)OC(C)(C)C (stereo unspecified) | 1.565
COCC(=O)NCc1cc(=O)n2c(n1)CN(Cc1ccco1)CCC2 | 106.6
NC(=O)N1CCCN(C2CCCCc3ccccc32)CC1 (stereo unspecified) | -4.011
Cc1ccc2c(n1)N(CCN(C)C)CCN(C(=O)N1CCOCC1)C2 | -2.22
COc1cccc(-c2cc(C3CCCNC3)ccn2)c1 (stereo unspecified) | 179.8
CC(=O)N1N=C(COc2ccc(C)cc2)OC1c1ccc(N(C)C)cc1 (stereo unspecified) | 128.5
Cc1cc(C[C@@H]2CCC[C@H]2NCc2cc(F)ccc2F)on1.O=C(O)CC(O)(CC(=O)O)C(=O)O | 83.79
c1cc(CN2CCCC(c3ccnc4nccn34)C2)ccn1 (stereo unspecified) | 150
COc1ccc(CC2CN(C(=O)c3coc(C)n3)CCO2)cc1 (stereo unspecified) | 123
COC(=O)CN(CC1CCOC1)C1CC1 (stereo unspecified) | -11.06
Cc1nc(-c2noc3ccc(C(=O)NCCN4CCOCC4)cc23)cs1 | -14.65
COc1ccccc1CNC(Cn1cncn1)c1ccccc1 (stereo unspecified) | -4.346
